This passage reports outcome and AC50 results from PubChem BioAssay (EPA / NIEHS).

The source made the active and inactive calls. Rule for the calls: active = hit-call score of the fitted dose curve at least 0.9, where 1 is the maximum; inactive = score below 0.9.

As a reminder, the AC50 is the concentration at which the activity in the assay is half-maximal.

The nature of experiment [1]: ATG_CRE_CIS: Attagene CIS-FACTORIAL HepG2 Assay for human cAMP Responsive Element (CRE) binding protein 3 (AID 2282926). Particulars: HepG2 CRE cis-reporter, Attagene multiplexed mRNA; actives raise or lower the signal. The gist of the method: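 Liver-derived HepG2, transfected with a CRE-containing reporter panel, exposed 24 h; transcript levels sized and quantified by capillary electrophoresis of labelled amplicons; signal changes either way referenced to vehicle.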

The target of experiment [2] is CCAAT/enhancer-binding protein beta (Homo sapiens) (UniProt P17676). Description: ATG_C_EBP_CIS: Attagene CIS-FACTORIAL HepG2 Assay for human CCAAT/Enhancer Binding Protein (C/EBP) beta (AID 2282927). Particulars: HepG2 Attagene cis-factorial transcription factor reporter; actives raise or lower the signal. The gist of the method:
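Changes in reporter mRNA, rather than exogenous chimeric receptor activity, reflect native C/EBP signalling in transfected HepG2 cells dosed for 24 h; transcripts are detected by RT-PCR and capillary electrophoresis.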

Experiment [3] in a line: ATG_CMV_CIS: Attagene CIS-FACTORIAL HepG2 Assay for human CMV (Internal Marker) (AID 2282928).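 Note: endpoint acts as a background internal control marker rather than a target.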 Particulars: HepG2 CMV promoter reporter, transcription factor profiling; actives raise or lower the signal. The gist of the method:
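Readout: fluorescent reporter cDNA fragments separated by capillary electrophoresis after RT-PCR and HpaI cut. Cells: HepG2 carrying transfected cis-promoter reporter constructs, dosed 24 h. Endpoint serves as background internal-marker control, fit bidirectionally versus DMSO.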

Experiment [4] addresses Aryl hydrocarbon receptor (Homo sapiens) (UniProt P35869). Description: ATG_Ahr_CIS: Attagene CIS-FACTORIAL HepG2 Assay for human Aryl Hydrocarbon Receptor (Ahr) (AID 2282930). Particulars: HepG2 AhR cis-factorial reporter transcription; actives raise or lower the signal. Summed up: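 HepG2, transient MRTU (cis) transfection, 24 h exposure. RNA → cDNA → PCR → 6-FAM primer extension → HpaI 2 h 37 C → CE. Fit: bidirectional, DMSO baseline.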

The nature of experiment [5]: ATG_AP_1_CIS: Attagene CIS-FACTORIAL HepG2 Assay for human Activator Protein 1 (AP-1) (AID 2282931). Particulars: HepG2 Attagene cis-factorial AP-1 reporter mRNA; actives raise or lower the signal. The gist of the method:
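Reporter transcripts were measured 24 h after dosing by RT-PCR and capillary electrophoresis of fluorescent fragments. Cells: HepG2 carrying transfected cis-regulated reporter constructs reading endogenous factor activity. Gain or loss fitted against DMSO.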

Experiment [6] in a line: ATG_AP_2_CIS: Attagene CIS-FACTORIAL HepG2 Assay for human Activator Protein 2 (AP-2) (AID 2282932). Particulars: HepG2 AP-2 cis-reporter, Attagene transcription factor profiling; actives raise or lower the signal. Summed up:
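Endogenous transcription factor activity is reported through transfected multiplex reporter constructs in HepG2, after 24 h of compound exposure. Transcripts were quantified by RT-PCR and capillary electrophoresis of fluorescent fragments. Bidirectional fit against DMSO.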

A short description of experiment [7]: ATG_BRE_CIS: Attagene CIS-FACTORIAL HepG2 Assay for human Bone Morphogenetic Protein (BMP) Response Element (BRE) (AID 2282933). Particulars: HepG2 BMP response element reporter, Attagene transcription factor profiling; actives raise or lower the signal. The gist of the method:
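Endogenous transcription factor activity at a BMP response element was monitored in transfected HepG2 cells 24 h after dosing. Fluorescent RT-PCR products were resolved by capillary electrophoresis, and activity was fitted in both directions versus DMSO.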

Experiment [8] addresses Retinoic acid receptor alpha (Homo sapiens) (UniProt P10276). Kind of experiment: ATG_DR5_RAR_CIS: Attagene CIS-FACTORIAL HepG2 Assay for human Retinoic Acid Receptor Alpha (RARE), DR5 submotif (AID 2282934).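 For AC50: reporter responds to endogenous RAR alpha beta and gamma in HepG2 not RARA alone.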 Particulars: HepG2 Attagene cis-factorial RARE DR5 reporter, mRNA; actives raise or lower the signal. Summed up:
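HepG2, transient cis-reporter transfection, 24 h exposure. mRNA readout: RT-PCR, FAM label, HpaI cut, capillary electrophoresis. DMSO baseline, gain/loss fitting.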

Experiment [9] addresses Transcription factor E2F1 (Homo sapiens) (UniProt Q01094). Description: ATG_E2F_CIS: Attagene CIS-FACTORIAL HepG2 Assay for human E2F Transcription Factor 1 (AID 2282935). Particulars: HepG2 Attagene cis-reporter, E2F reporter RNA transcripts; actives raise or lower the signal. The gist of the method: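 Gain or loss of reporter transcript, fitted against DMSO, reflects E2F1-driven transcription. Transiently transfected HepG2 dosed 24 h before RNA isolation. Quantified by fluorescent RT-PCR products separated by capillary electrophoresis.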

A short description of experiment [10]: ATG_DR4_LXR_CIS: Attagene CIS-FACTORIAL HepG2 Assay for human Liver X Receptor (LXR), DR4 submotif (AID 2282929). Particulars: HepG2 Attagene DR4 cis-reporter, mRNA transcription; actives raise or lower the signal. The gist of the method:
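Readout: reporter transcript fluorescence after RT-PCR and capillary electrophoresis, fitted bidirectionally against DMSO controls. Human HepG2 liver cells carried transiently transfected multiplexed reporter constructs; endogenous transcription factor activity measured 24 h post-dosing.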

Aryl hydrocarbon receptor (Homo sapiens), sequence (P35869 whole entry, looked up): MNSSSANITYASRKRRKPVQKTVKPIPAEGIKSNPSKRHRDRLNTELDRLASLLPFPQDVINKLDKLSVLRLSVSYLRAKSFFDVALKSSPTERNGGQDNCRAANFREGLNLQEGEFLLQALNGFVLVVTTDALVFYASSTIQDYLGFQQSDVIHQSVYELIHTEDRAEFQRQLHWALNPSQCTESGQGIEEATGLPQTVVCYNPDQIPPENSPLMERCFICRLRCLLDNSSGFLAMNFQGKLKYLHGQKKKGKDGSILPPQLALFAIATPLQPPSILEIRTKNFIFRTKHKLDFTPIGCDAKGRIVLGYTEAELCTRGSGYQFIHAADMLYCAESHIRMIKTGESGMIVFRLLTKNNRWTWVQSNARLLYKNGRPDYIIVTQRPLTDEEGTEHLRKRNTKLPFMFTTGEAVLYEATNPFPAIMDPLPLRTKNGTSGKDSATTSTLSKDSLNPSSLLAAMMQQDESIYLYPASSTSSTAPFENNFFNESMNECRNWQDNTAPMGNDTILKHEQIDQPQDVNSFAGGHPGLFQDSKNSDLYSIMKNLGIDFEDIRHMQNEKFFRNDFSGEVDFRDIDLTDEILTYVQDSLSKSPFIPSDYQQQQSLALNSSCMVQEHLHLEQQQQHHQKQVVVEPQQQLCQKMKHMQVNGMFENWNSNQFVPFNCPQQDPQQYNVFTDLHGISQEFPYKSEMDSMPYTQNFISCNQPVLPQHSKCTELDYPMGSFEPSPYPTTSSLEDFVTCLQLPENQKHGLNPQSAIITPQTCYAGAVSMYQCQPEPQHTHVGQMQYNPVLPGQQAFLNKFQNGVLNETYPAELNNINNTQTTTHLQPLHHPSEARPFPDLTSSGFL
CCAAT/enhancer-binding protein beta (Homo sapiens), sequence (P17676 whole entry, looked up): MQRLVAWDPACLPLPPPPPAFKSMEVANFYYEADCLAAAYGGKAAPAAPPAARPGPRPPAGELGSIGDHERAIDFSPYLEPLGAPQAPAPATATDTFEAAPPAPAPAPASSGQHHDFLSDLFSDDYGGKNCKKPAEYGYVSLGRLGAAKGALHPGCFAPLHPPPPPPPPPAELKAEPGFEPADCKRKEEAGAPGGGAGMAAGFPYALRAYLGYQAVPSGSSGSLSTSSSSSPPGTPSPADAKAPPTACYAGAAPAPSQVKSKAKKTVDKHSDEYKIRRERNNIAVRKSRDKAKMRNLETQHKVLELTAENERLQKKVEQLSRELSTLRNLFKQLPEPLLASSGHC
Transcription factor E2F1 (Homo sapiens), sequence (Q01094 whole entry, looked up): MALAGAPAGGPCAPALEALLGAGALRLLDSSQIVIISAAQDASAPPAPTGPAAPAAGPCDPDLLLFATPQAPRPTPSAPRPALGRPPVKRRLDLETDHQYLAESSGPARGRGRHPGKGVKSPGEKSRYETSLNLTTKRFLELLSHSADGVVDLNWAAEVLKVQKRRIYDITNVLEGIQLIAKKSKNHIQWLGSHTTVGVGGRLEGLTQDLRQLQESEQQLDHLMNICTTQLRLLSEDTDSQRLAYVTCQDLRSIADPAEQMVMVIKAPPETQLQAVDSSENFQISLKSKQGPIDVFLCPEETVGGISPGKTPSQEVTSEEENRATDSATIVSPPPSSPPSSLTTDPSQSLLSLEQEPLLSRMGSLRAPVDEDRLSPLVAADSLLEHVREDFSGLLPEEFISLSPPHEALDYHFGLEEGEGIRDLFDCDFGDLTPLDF
Retinoic acid receptor alpha (Homo sapiens), sequence (P10276 whole entry, looked up): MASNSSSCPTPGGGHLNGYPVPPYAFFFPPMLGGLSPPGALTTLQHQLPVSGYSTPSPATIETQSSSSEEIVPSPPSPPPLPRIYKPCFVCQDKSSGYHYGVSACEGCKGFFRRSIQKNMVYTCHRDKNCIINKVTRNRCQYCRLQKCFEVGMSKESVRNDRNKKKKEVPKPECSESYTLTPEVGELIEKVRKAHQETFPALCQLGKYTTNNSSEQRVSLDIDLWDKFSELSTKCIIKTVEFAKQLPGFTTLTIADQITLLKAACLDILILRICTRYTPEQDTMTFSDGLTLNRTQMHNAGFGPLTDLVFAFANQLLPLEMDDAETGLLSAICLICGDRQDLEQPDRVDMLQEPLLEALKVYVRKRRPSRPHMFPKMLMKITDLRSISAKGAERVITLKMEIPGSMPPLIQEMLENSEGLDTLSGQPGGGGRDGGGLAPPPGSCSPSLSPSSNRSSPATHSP

Consider `CC(=O)Oc1ccc(C)cc1`, for which the call in [1], in [2], in experiment [3], in experiment [4], in [5] and in [6] was inactive. Further, the call in experiment [7], in experiment [8] and in [9] was inactive.
As to `CC1(C)[C@H]2CC[C@]1(C)C(=O)C2`, the result in experiment [1], in [2], in experiment [3], in [10], in [5] and in experiment [7] was inactive. The outcome in experiment [8] and in experiment [9] was inactive.
Regarding `CCO[Si](C)(OCC)OCC`, the compound was called inactive in [1], in experiment [2], in experiment [3], in experiment [10], in experiment [5] and in experiment [7]. Moreover, the outcome in experiment [8] and in experiment [9] was inactive.
As for `NCCCN1CCN(CCCN)CC1`, the compound was called inactive in experiment [1], in [2], in experiment [3], in [4], in experiment [5] and in [6]. The call in experiment [7], in experiment [8] and in experiment [9] was inactive.
With `CCCOC(=O)CCCCC(=O)OCCC`, the call in experiment [1], in experiment [2], in [3], in experiment [4], in experiment [6] and in experiment [7] was inactive. In addition, the call in experiment [8] and in experiment [9] was inactive.
For the compound `COC=O`, the result in experiment [1], in experiment [2], in experiment [3], in experiment [4], in [5] and in experiment [6] was inactive. Also, the compound was called inactive in [7] and in experiment [8].
In the case of `N#[N+]c1ccc2c(S(=O)(=O)[O-])cccc2c1O`, the compound was classed as inactive in experiment [1], in [2], in experiment [3], in experiment [4], in experiment [5] and in experiment [6]. Besides, the result in [7], in experiment [8] and in experiment [9] was inactive.
Regarding `CC=C1CC2C=CC1C2` (stereo unspecified), the compound was called inactive in experiment [1], in experiment [2], in [3], in [4], in experiment [7] and in experiment [8]. Besides, the result in experiment [9] was inactive. The concentration at half-maximal activity (AC50) in experiment [5] was 67.1 µM (active).
With `O=S1(=O)OC(c2ccc(O)cc2)(c2ccc(O)cc2)c2ccccc21`, the result in [1], in [2], in experiment [3], in [10], in experiment [6] and in [7] was inactive. For the same compound, the result in experiment [8] and in experiment [9] was inactive.
For `Nc1cccc(C(F)(F)F)c1`, the compound was classed as inactive in [1], in [2], in experiment [3], in [4], in experiment [5] and in experiment [6]. The compound was classed as inactive in experiment [7], in experiment [8] and in [9].
`C1CN(SSN2CCOCC2)CCO1`: the outcome in [1], in experiment [2], in experiment [3], in experiment [4], in experiment [5] and in experiment [6] was inactive. In addition, the compound was classed as inactive in experiment [7], in experiment [8] and in experiment [9].
For the compound `CCCCCCCCCCCSCC(=O)O`, the compound was called inactive in experiment [1], in [2], in experiment [3], in [5], in experiment [6] and in experiment [7]. Also, the outcome in experiment [9] was inactive. Also, the AC50 in experiment [10] is 48.8 µM (active); in [8], 2.13 µM (active).
`CCCCNc1ccc(NCCCC)c2c1C(=O)c1ccccc1C2=O`: the result in experiment [1], in experiment [2], in [3], in [4], in experiment [5] and in [7] was inactive. In addition, the result in experiment [8] and in experiment [9] was inactive.
Turning to `O=C(Nc1ccccc1SSc1ccccc1NC(=O)c1ccccc1)c1ccccc1`, the compound was called inactive in experiment [1], in [2], in experiment [3], in [10], in experiment [6] and in [8]. In addition, the call in experiment [9] was inactive. For the same compound, the AC50 in experiment [5] is 62.4 µM (active).
In the case of `O=c1cc(-c2ccccc2)oc2ccccc12`, the outcome in experiment [1], in experiment [2], in [5], in experiment [8] and in experiment [9] was inactive. The AC50 is 27.7 µM (active) in [3], 7.62 µM (active) in experiment [4], 26.3 µM (active) in [6] and 133 µM (active) in experiment [7].
On to `CCCCC(CC)COC(=O)c1ccccc1O` (stereo unspecified), for which the compound was called inactive in experiment [1], in experiment [2], in [3], in [4], in experiment [5] and in experiment [6]. In addition, the outcome in [7], in experiment [8] and in [9] was inactive.
On to `Cc1ccccc1C`, for which the compound was called inactive in experiment [1], in experiment [2], in experiment [3], in [10], in experiment [5] and in experiment [7]. In addition, the compound was called inactive in experiment [8] and in experiment [9].
As to `N#CCc1ccc(Cl)cc1Cl`, the compound was called inactive in experiment [1], in experiment [2], in experiment [3], in [5], in experiment [6] and in experiment [7]. Also, the compound was called inactive in experiment [8] and in experiment [9]. In experiment [4], the half-maximal activity concentration (AC50) was 18.6 µM (active).
For the compound `O=C1C=CC(=O)O1`, the compound was called inactive in experiment [1], in [2], in [3], in experiment [10], in [5] and in experiment [7]. The compound was classed as inactive in [8] and in experiment [9].
